Measured values published in the supplement of paper PMC13380429.

Tests used:
[1] = system: Vero E6 infected with SARS-CoV-2; experiment: morphology score (similarity to uninfected cells); higher = more like uninfected cells; settings: 24 h
[2] = system: Vero E6 infected with SARS-CoV-2; experiment: SARS-CoV-2 infection rate relative to infected DMSO; higher = more infection, active = 60 or less; settings: 24 h

SMILES	morphology score [1]	SARS-CoV-2 infection rate [2]
CC(C(=O)O)c1cccc(C(=O)c2ccccc2)c1 (stereo unspecified) [ketoprofen] (10 µM)	0.173	102% (inactive)
COc1ccc(S(=O)(=O)N2c3ccc(Cl)cc3[C@](O)(c3ccccc3Cl)[C@@H]2C(=O)N2CCC[C@H]2C(N)=O)cc1OC [relcovaptan] (10 µM)	-0.0372	106% (inactive)
OCCN1CCN(CC/C=C2/c3ccccc3Sc3ccc(C(F)(F)F)cc32)CC1 [flupentixol] (10 µM)	0.506	79% (inactive)
